The values below come from publication PMC7862700, “An all-to-all approach to the identification of sequence-specific readers for epigenetic DNA modifications on cytosine”.

Common to all, as to experiment: DAPPL (digital affinity profiling via proximity ligation, sequencing); 10 mM Tris-HCl pH 7.5, 50 mM NaCl, 1 mM DTT, 4% glycerol, room temperature, 30 min; GST-TFs on glutathione beads, 16-mer random dsDNA library, 0.1% formaldehyde crosslink after washing; high values mean tight binding
In test [1] the target is T1, FEV (Homo sapiens, UniProt Q99581 1-238).
T1 sequence: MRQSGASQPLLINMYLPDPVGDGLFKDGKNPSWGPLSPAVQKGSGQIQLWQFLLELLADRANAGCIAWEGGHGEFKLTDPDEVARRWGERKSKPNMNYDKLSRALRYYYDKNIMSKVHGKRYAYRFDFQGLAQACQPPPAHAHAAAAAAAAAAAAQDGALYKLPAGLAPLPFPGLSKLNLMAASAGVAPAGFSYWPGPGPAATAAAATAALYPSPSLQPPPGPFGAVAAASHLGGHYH
The following applies: protein: recombinant; tags: N-terminal GST; dsDNA, one strand shown. The method in brief: (§1)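 A tag-only sample was pooled with DNA-barcoded human transcription factors that had been expressed in yeast as GST fusions and captured on glutathione beads. The pools were incubated for 30 min at room temperature with 200 nmole of a random double-stranded 16-mer DNA library in Tris/NaCl/DTT/glycerol buffer, then washed, crosslinked with 0.1% formaldehyde, proximity-ligated (BsaI/T4 ligase, 1 h, 37 °C), PCR-amplified and sequenced on an Illumina NextSeq500. Binding signal is each hexamer's read frequency for a factor divided by its frequency for the tag-only sample.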

Test [2] has as its target ETV5 (Homo sapiens, UniProt P41161 1-510). The following applies: protein: recombinant; tags: N-terminal GST; dsDNA, one strand shown. The method in brief:
as §1

The target of test [3] is HSF1 (Homo sapiens, UniProt Q00613 1-529). The following applies: protein: recombinant; tags: N-terminal GST; chain copies: 3; dsDNA, one strand shown. The method in brief: as §1
Sequence of HSF1 (Q00613 whole entry): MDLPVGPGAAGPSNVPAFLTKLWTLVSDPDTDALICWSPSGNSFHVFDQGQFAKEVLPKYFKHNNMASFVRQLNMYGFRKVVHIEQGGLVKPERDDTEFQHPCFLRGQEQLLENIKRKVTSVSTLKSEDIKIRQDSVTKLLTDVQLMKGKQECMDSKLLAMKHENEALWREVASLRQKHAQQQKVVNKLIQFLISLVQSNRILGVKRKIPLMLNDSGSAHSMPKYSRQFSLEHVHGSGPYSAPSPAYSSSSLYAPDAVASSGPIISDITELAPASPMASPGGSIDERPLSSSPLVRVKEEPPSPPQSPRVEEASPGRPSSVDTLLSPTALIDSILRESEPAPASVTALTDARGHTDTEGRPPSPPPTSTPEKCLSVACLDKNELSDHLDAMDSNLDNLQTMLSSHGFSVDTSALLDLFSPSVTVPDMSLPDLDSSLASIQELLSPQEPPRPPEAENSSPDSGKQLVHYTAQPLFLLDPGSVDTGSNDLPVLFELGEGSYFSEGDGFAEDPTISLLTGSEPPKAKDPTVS
The target in test [4] is T2, SPIC (Homo sapiens, UniProt Q8N5J4 1-248).
T2 sequence: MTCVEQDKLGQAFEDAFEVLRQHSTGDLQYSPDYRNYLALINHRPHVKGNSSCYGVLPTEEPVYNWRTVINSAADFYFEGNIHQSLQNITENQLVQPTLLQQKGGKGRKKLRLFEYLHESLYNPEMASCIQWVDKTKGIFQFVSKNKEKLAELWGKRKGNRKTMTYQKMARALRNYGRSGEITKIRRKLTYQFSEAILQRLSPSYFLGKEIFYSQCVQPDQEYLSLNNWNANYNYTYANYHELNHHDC
The following applies: protein: recombinant; tags: N-terminal GST; dsDNA, one strand shown. The method in brief:
as §1

Test [5] addresses ELF4 (Homo sapiens, UniProt Q99607 1-663). Conditions: protein: recombinant; tags: N-terminal GST; dsDNA, one strand shown. The method in brief: as §1
Test [6] has as its target T3, ELK4 (Homo sapiens, UniProt P28324-2 1-405).
T3 sequence: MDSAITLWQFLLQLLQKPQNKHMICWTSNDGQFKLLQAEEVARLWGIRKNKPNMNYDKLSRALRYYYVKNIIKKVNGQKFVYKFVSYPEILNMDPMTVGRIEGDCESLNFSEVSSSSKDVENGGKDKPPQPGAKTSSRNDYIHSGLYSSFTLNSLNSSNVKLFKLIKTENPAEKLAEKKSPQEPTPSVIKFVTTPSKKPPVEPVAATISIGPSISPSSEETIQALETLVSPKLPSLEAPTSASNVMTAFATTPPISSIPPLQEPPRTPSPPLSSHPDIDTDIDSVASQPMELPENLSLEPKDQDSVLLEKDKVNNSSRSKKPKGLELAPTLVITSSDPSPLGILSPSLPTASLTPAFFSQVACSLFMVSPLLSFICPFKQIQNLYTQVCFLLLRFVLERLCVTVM
Conditions: protein: recombinant; tags: N-terminal GST; dsDNA, one strand shown. The method in brief: as §1

Test [7] deals with T4, ETV2 (Homo sapiens, UniProt O00321 1-342).
T4 sequence: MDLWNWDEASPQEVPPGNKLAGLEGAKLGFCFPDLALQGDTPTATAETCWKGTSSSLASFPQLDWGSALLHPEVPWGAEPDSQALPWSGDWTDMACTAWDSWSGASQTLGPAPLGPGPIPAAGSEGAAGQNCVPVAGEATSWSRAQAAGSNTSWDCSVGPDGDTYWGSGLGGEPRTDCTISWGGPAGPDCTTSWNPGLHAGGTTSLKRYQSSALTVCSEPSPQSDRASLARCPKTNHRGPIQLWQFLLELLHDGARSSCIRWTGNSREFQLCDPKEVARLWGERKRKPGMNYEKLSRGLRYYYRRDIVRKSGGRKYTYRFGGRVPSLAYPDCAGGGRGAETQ
The following applies: protein: recombinant; tags: N-terminal GST; dsDNA, one strand shown. The method in brief:
as §1

Test [8] deals with T5, ELF3 (Homo sapiens, UniProt P78545 1-371).
T5 sequence: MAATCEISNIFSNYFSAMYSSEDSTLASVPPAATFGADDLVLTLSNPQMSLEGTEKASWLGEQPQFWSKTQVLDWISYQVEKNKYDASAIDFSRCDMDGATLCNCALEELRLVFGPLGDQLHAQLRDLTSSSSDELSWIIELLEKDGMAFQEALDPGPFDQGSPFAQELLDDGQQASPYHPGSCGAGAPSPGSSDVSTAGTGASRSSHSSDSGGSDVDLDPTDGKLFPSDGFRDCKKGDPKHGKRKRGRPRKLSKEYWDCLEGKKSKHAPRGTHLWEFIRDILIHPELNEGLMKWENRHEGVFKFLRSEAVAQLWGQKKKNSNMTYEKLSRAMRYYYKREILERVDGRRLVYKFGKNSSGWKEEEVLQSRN
Conditions: protein: recombinant; tags: N-terminal GST; dsDNA, one strand shown. The method in brief:
as §1

In test [9] the target is CRX (Homo sapiens, UniProt O43186 1-299). The following applies: protein: recombinant; tags: N-terminal GST; dsDNA, one strand shown. The method in brief: as §1
Sequence of CRX (O43186 whole entry): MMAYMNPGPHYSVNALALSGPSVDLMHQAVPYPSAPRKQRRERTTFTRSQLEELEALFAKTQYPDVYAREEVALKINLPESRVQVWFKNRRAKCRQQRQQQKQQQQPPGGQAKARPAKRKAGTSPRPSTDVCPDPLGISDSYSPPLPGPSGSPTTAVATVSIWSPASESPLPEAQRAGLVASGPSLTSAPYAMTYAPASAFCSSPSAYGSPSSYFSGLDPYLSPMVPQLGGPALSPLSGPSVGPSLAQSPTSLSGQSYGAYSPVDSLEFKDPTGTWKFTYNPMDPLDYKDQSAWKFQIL
Test [10] concerns the target ETV1 (Homo sapiens, UniProt P50549 1-477). The following applies: protein: recombinant; tags: N-terminal GST; dsDNA, one strand shown. The method in brief:
as §1

Sequence of ELF4 (Q99607 whole entry): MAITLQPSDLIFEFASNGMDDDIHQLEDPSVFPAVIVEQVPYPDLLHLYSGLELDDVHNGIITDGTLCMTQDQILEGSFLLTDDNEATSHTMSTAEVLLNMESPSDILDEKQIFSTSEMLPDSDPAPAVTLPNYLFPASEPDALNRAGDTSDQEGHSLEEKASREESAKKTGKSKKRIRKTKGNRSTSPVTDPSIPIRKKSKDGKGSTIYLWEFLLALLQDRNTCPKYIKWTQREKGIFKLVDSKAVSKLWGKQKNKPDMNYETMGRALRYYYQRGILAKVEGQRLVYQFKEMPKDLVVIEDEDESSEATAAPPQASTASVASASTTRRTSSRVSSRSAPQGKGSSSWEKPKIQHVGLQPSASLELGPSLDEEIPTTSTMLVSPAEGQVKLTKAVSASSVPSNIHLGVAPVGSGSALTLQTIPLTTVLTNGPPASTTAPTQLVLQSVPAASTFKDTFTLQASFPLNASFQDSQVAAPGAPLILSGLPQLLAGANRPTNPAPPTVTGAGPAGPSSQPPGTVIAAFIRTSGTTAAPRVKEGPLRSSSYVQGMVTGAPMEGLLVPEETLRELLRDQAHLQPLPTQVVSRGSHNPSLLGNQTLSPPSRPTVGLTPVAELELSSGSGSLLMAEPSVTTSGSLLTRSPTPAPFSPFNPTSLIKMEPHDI
Sequence of ETV5 (P41161 whole entry): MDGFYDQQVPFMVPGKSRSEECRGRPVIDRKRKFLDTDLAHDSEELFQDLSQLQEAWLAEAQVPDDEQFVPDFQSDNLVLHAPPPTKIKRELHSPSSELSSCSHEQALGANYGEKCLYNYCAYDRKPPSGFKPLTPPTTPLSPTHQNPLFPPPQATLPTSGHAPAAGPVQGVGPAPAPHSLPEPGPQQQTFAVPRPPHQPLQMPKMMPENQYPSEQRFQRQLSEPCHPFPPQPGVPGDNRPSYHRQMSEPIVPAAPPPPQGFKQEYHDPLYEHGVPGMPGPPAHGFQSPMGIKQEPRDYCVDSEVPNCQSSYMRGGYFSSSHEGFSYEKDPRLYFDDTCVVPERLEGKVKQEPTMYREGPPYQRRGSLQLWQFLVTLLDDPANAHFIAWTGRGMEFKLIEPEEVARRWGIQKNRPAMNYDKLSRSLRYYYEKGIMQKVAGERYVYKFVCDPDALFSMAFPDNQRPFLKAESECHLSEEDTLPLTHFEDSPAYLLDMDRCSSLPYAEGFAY
Sequence of ETV1 (P50549 whole entry): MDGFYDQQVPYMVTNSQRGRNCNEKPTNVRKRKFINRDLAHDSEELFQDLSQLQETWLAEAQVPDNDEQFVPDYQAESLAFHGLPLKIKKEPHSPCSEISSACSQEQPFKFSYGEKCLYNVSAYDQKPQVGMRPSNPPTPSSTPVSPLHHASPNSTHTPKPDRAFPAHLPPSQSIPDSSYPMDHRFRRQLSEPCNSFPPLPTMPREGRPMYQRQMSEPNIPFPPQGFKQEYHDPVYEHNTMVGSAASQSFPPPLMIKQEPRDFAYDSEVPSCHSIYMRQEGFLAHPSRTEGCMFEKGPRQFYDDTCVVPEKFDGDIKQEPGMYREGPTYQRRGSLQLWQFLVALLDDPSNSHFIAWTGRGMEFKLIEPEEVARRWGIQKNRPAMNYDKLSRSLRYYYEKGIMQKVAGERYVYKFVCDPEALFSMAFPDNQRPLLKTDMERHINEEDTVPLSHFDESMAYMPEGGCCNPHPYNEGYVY

For GTTTAA, the binding signal was 1.11 fold enrichment (6-mer frequency, TF over GST control) in [1]; 1.07 fold enrichment (6-mer frequency, TF over GST control) in test [2]; 1.28 fold enrichment (6-mer frequency, TF over GST control) in [3]; 1.02 fold enrichment (6-mer frequency, TF over GST control) in [4]; 1.1 fold enrichment (6-mer frequency, TF over GST control) in test [5]; 1.14 fold enrichment (6-mer frequency, TF over GST control) in test [6]. Besides, the binding signal in test [7] was 1.23 fold enrichment (6-mer frequency, TF over GST control); in test [8], 1.05 fold enrichment (6-mer frequency, TF over GST control); in test [9], 1.79 fold enrichment (6-mer frequency, TF over GST control); in test [10] it was 1.14 fold enrichment (6-mer frequency, TF over GST control).

For the sequence CGTTCT, the binding signal was 1.45 fold enrichment (6-mer frequency, TF over GST control) in test [1]; 1.45 fold enrichment (6-mer frequency, TF over GST control) in [2]; 2.27 fold enrichment (6-mer frequency, TF over GST control) in test [3]; 1.45 fold enrichment (6-mer frequency, TF over GST control) in test [4]; 1.47 fold enrichment (6-mer frequency, TF over GST control) in test [5]; 1.43 fold enrichment (6-mer frequency, TF over GST control) in test [6]. The binding signal in test [7] is 1.39 fold enrichment (6-mer frequency, TF over GST control); in test [8], 1.4 fold enrichment (6-mer frequency, TF over GST control); in [9], 1.49 fold enrichment (6-mer frequency, TF over GST control); in [10], 1.37 fold enrichment (6-mer frequency, TF over GST control).

TGGACT: the binding signal in test [1] was 1.32 fold enrichment (6-mer frequency, TF over GST control); in test [2], 1.33 fold enrichment (6-mer frequency, TF over GST control); in [3], 1.18 fold enrichment (6-mer frequency, TF over GST control); in test [4], 1.31 fold enrichment (6-mer frequency, TF over GST control); in test [5], 1.34 fold enrichment (6-mer frequency, TF over GST control); in test [6] it was 1.25 fold enrichment (6-mer frequency, TF over GST control). Besides, the binding signal in test [7] is 1.27 fold enrichment (6-mer frequency, TF over GST control); in test [8], 1.19 fold enrichment (6-mer frequency, TF over GST control); in test [9], 1.06 fold enrichment (6-mer frequency, TF over GST control); in test [10], 1.33 fold enrichment (6-mer frequency, TF over GST control).

For the sequence TTACCT, the binding signal is 1.26 fold enrichment (6-mer frequency, TF over GST control) in test [1]; 1.35 fold enrichment (6-mer frequency, TF over GST control) in test [2]; 1.45 fold enrichment (6-mer frequency, TF over GST control) in test [3]; 1.01 fold enrichment (6-mer frequency, TF over GST control) in test [4]; 1.21 fold enrichment (6-mer frequency, TF over GST control) in test [5]; 1.32 fold enrichment (6-mer frequency, TF over GST control) in [6]. In addition, the binding signal was 1.32 fold enrichment (6-mer frequency, TF over GST control) in test [7]; 1.2 fold enrichment (6-mer frequency, TF over GST control) in test [8]; 2.09 fold enrichment (6-mer frequency, TF over GST control) in [9]; 1.32 fold enrichment (6-mer frequency, TF over GST control) in test [10].

As for ATGAAT, the binding signal in test [1] is 1.07 fold enrichment (6-mer frequency, TF over GST control); in test [2], 1.1 fold enrichment (6-mer frequency, TF over GST control); in [3] it was 1.19 fold enrichment (6-mer frequency, TF over GST control); in test [4], 1.31 fold enrichment (6-mer frequency, TF over GST control); in [5], 1.14 fold enrichment (6-mer frequency, TF over GST control); in test [6], 1.13 fold enrichment (6-mer frequency, TF over GST control). For the same sequence, the binding signal was 1.04 fold enrichment (6-mer frequency, TF over GST control) in test [7]; 1.08 fold enrichment (6-mer frequency, TF over GST control) in test [8]; 1.2 fold enrichment (6-mer frequency, TF over GST control) in test [9]; 1.16 fold enrichment (6-mer frequency, TF over GST control) in [10].

For TCGCCC, the binding signal is 1.3 fold enrichment (6-mer frequency, TF over GST control) in test [1]; 1.24 fold enrichment (6-mer frequency, TF over GST control) in test [2]; 1.09 fold enrichment (6-mer frequency, TF over GST control) in test [3]; 1.49 fold enrichment (6-mer frequency, TF over GST control) in [4]; 1.23 fold enrichment (6-mer frequency, TF over GST control) in test [5]; 1.19 fold enrichment (6-mer frequency, TF over GST control) in test [6]. Besides, the binding signal was 1.19 fold enrichment (6-mer frequency, TF over GST control) in [7]; 1.22 fold enrichment (6-mer frequency, TF over GST control) in test [8]; 1.07 fold enrichment (6-mer frequency, TF over GST control) in [9]; 1.26 fold enrichment (6-mer frequency, TF over GST control) in [10].

Turning to TTCTAT, the binding signal in test [1] is 1.4 fold enrichment (6-mer frequency, TF over GST control); in [2] it was 1.43 fold enrichment (6-mer frequency, TF over GST control); in test [3], 2.05 fold enrichment (6-mer frequency, TF over GST control); in test [4], 1.44 fold enrichment (6-mer frequency, TF over GST control); in test [5], 1.4 fold enrichment (6-mer frequency, TF over GST control); in [6], 1.52 fold enrichment (6-mer frequency, TF over GST control). The binding signal in [7] is 1.32 fold enrichment (6-mer frequency, TF over GST control); in test [8], 1.28 fold enrichment (6-mer frequency, TF over GST control); in test [9], 1.67 fold enrichment (6-mer frequency, TF over GST control); in [10] it was 1.3 fold enrichment (6-mer frequency, TF over GST control).

Regarding TTCTAC, the binding signal in [1] was 1.5 fold enrichment (6-mer frequency, TF over GST control); in test [2], 1.55 fold enrichment (6-mer frequency, TF over GST control); in test [3], 2.46 fold enrichment (6-mer frequency, TF over GST control); in [4] it was 1.7 fold enrichment (6-mer frequency, TF over GST control); in test [5], 1.48 fold enrichment (6-mer frequency, TF over GST control); in [6], 1.59 fold enrichment (6-mer frequency, TF over GST control). Also, the binding signal in test [7] is 1.53 fold enrichment (6-mer frequency, TF over GST control); in test [8] it was 1.64 fold enrichment (6-mer frequency, TF over GST control); in test [9], 1.69 fold enrichment (6-mer frequency, TF over GST control); in [10], 1.56 fold enrichment (6-mer frequency, TF over GST control).
